CHT inh = inhibitors of human choline transporter CHT | 310,000 compounds, 0.86% hits | B-score at 10 µM | CHT-expressing cells, membrane potential dye, choline response; active compounds read low;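 active = B-score over 3 SD under the library average, and starting fluorescence ratio not unusually high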;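 note: choline stimulus applied at its EC90 after an EC20 pre-addition; B-score computed on integrated fluorescence ratio after choline addition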
ANO1 activ = TMEM16A chloride channel activators or potentiators, primary screen, cell-based, HTS | Anoctamin-1 (Mus musculus), Q8BHY3 | HEK293 TMEM16A/YFP-H148Q/I152L, iodide quench fluorescence; active compounds read low | B-score at 10 µM | 340,000 compounds, 0.3% hits | AID 623877, 2012;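 active = fluorescence-ratio B-score plate-corrected deviation score at least 3 library SD below zero, with starting fluorescence score within 5 deviations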;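 note: channel opened by trigger with iodide after compound preincubation; score built on the fluorescence ratio of max minus min over baseline; more negative score means more quench and so TMEM16A activation or potentiation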
Target sequence (Q8BHY3 whole entry, looked up): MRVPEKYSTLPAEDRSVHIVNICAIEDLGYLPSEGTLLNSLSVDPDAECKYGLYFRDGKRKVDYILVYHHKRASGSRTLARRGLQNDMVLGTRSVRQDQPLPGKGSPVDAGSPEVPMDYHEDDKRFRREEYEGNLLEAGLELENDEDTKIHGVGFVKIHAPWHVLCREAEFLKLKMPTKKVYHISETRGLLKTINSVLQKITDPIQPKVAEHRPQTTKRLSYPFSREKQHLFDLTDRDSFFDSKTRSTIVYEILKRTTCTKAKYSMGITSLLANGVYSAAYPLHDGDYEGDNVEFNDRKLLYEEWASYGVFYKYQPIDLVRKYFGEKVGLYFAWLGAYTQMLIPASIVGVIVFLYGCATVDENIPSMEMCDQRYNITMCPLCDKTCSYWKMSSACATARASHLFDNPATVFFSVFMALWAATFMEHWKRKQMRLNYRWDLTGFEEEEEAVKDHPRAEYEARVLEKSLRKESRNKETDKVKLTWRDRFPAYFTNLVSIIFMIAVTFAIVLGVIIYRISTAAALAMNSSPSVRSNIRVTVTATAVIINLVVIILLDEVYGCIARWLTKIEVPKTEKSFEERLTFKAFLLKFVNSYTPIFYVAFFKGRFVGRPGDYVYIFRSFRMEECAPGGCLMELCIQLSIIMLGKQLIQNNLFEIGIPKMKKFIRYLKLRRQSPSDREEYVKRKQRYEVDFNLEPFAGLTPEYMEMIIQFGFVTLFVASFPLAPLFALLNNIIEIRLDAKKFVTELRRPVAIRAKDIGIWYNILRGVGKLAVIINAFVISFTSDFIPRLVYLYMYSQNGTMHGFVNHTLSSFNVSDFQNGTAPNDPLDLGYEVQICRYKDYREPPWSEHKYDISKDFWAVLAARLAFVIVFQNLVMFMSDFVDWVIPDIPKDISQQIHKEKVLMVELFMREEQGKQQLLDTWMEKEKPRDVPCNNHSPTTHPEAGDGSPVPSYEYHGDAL
CHT PAM = CHT positive allosteric modulators, primary screen, cell-based, membrane potential dye, choline EC20. High affinity choline transporter 1 (Homo sapiens), Q9GZV3. CHT-expressing cells; active compounds read high; LV-AA mutant CHT in HEK293 cells. B-score at 10 µM. 310,000 compounds, 0.49% hits. AID 488977, 2010;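 active = initial fluorescence not abnormally high and integrated response B-score, plate-corrected, over 3 SD above library mean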
ANO1 block = TMEM16A chloride channel inhibitors, primary screen, cell-based, HTS | 310,000 compounds, 1.2% hits | Anoctamin-1 (Mus musculus), Q8BHY3 | AID 588511, 2011 | normalized B-score (activity score, 25-100; higher = stronger inhibition) at 10 µM | HEK293 TMEM16A/YFP iodide influx fluorescence, ionomycin;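 active = ratio plate-corrected score three or more library SD toward inhibition, starting fluorescence score within five deviations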;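 note: score derived from kinetic fluorescence span divided by baseline fluorescence per well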
CHT activ conf = CHT activators, confirmation, cell-based, membrane potential dye, duplicate. 2,500 compounds, 91% hits. CHT-expressing cells, membrane potential dye fluorescence (FDSS); % of choline EC20–EC90 response window; HEK293 expressing CHT LV-AA mutant; choline added at its EC20. AID 504833, 2011. shares compounds with CHT PAM. activation, % at 10 µM;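 active = primary screen active, with duplicate mean activation above negative control mean plus 3 SD, cut at about 11% in these data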
HEK293 MP dye = membrane potential response in parental HEK293 cells, counter-screen for CHT activator project, cell-based, membrane potential dye. shares compounds with CHT PAM. membrane potential dye fluorescence (FDSS); measured after EC20 choline addition. ratio readout change at 10 µM, hits read low. 2,500 compounds, 62% hits;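 active = duplicate-averaged ratio beyond 3 SD from buffer wells, up or down, though filed actives are nearly all decreases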
Hits are given with their value; - = inactive; . = not tested or not shown. Compounds with a hit are over-represented: about 2.4% of the library has one in this group of screens.

SMILES	CHT inh	ANO1 activ	CHT PAM	ANO1 block	CHT activ conf	HEK293 MP dye
COc1ccc(-c2noc(CSc3nc4ccccc4c(=O)n3-c3ccccc3)n2)cc1OC	-	-	-	-	13.9	-
CCC(=O)N(CCC(c1ccc(C)cc1)c1ccco1)Cc1ccco1 (configuration not stated)	-	-	8.71	-	40.3	-
O=C(Nc1ccccc1N1CCN(C(=O)c2ccc(Cl)cc2)CC1)c1cccc([N+](=O)[O-])c1	-	-	-	-	.	.
O=c1c2ccccc2nc(SCc2ccc([N+](=O)[O-])cc2)n1-c1ccccc1	-	-	-	-	.	.
OCC1(Cc2cccc(Cl)c2)CCCN(Cc2ccc3cc(F)ccc3n2)C1 (configuration not stated)	-	-	-	-	.	.
COc1cccc(C(=O)Nc2cc([N+](=O)[O-])ccc2N2CCN(C)CC2)c1	-	-	9.7	-	49	-82
O=C(Nc1ccccc1)c1ccc(S(=O)(=O)N2CCCCC2)cc1	-	-	-	-	.	.
CS(=O)(=O)N1CCN(c2ccccc2NC(=O)c2ccc3c(c2)OCCO3)CC1	-	-	-	-	.	.
N#CC1=C(N)Oc2cc(N)ccc2C1c1cccc(Br)c1 (configuration not stated)	-	-	-	-	33.6	-
CCNS(=O)(=O)c1cc(-c2nnc(OC)c3ccccc23)ccc1C	-	-	7.71	-	-	-
Cc1cc(C)nc(NC(=O)C(c2ccccc2)c2ccccc2)c1	-	-	6.9	-	40	-35
Cc1ccc(S(=O)(=O)N(C)c2ccc(OCC(=O)Nc3cccc(-n4cnnn4)c3C)cc2)cc1	-	-	-	-	.	.
Cc1cc(Cl)ccc1OCC(=O)NCCOC(=O)Nc1sc(=S)n(C)c1C	-	-	-	-	.	.
COc1ccc(Cn2c(C)ccc2C)cc1	-	-	-	-	.	.
COCCn1nnnc1CN(CCc1ccccc1)Cc1cc2ccc(C)cc2[nH]c1=O	-	-	-	-	.	.
CCCCCCCCCCOC(=O)Cn1c(COc2ccccc2C)[n+](C)c2ccccc21	-	-4.7	14	100	-	-46
CCN1CCN(C(=S)Nc2ccc3nc(N4CCN(C)CC4)cc(C)c3c2)CC1	-	-	6.9	-	40.7	-34.2
Cc1cccc2c1-c1sc(C(=O)Nc3nccs3)cc1CO2	-	-	-	-	.	.
C/C(=N\NC(=S)Nc1ccccc1)C1Cc2ccccc2C(=O)O1 (configuration not stated)	-	-	-	-	.	.
O=C(c1ccc(Br)cc1)N1CCCC(c2nc(-c3cccs3)no2)C1 (configuration not stated)	-	-	-	-	.	.
O=c1[nH]cccc1-c1nc2ccccc2[nH]1	-	-	-	-	34.4	-30.3
Clc1ccc(-c2nc3ccncc3[nH]2)cc1	-	-	6.77	-	51.6	-50.8
CN(C)CC#CCCCCCCC#CCN(C)C	-	.	-	-	.	.
COC(=O)c1ccc2c(=O)n(CCN3CCOCC3)c(SCC(=O)Nc3ccc(OC)cc3OC)nc2c1	-	-	-	-	.	.
Cc1cc(=O)oc2c3c(cc(OCC(=O)NCCCn4ccnc4)c12)OC(C)(C)CC3	-	-	-	-	24	-36
SMILES	CHT inh	ANO1 activ	CHT PAM	ANO1 block	CHT activ conf	HEK293 MP dye
O=C(Nc1ccc2ccccc2c1)c1ccc2[nH]c(=O)c(=O)[nH]c2c1	-	-	-	-	.	.
CC(C)COP(=O)(OCC(C)C)C(Nc1ccccc1)c1ccc2c(c1)OCO2 (configuration not stated)	-	-	-	-	.	.
CN1CCN(c2ccccc2NC(=O)c2cccc([N+](=O)[O-])c2)CC1	-	-	-	-	52	-44
Clc1ccc(SCc2nc3ccccc3[nH]2)cc1	-	-	-	-	.	.
COc1c(N2CCN[C@H](C)C2)c(F)cc2c(=O)c(C(=O)O)cn(C3CC3)c12	-	.	6.3	-	31	-40
CCc1ccc(NC(=O)CSc2nc3ncc(Br)cc3[nH]2)cc1	-	-	-	-	.	.
O=C(Nc1ccc(S(=O)(=O)NC2=NCCCCC2)cc1)c1ccco1	-	-	-	-	.	.
CC(C)(C)OC(=O)COc1cc(OCC(=O)OC(C)(C)C)c2c(=O)cc(-c3ccccc3)oc2c1	-	-	8.3	100	50	-
Cc1ccc2c(c1)c(C)cc[n+]2Cc1ccccc1	-	-	9.82	-	41.5	-71.3
N#CC(C#N)=C1c2cc(S(=O)(=O)NCCO)ccc2-c2ccc(S(=O)(=O)NCCO)cc21	-	-	9.53	-	54.1	-51.8
CS(=O)(=O)c1nc(S(=O)(=O)c2ccc(Cl)cc2)c(NCc2ccccn2)s1	-	-	-	-	.	.
COC(=O)CCC(=O)OC1(C)C(=O)C2=CN(CC3CC3)C(c3ccc(OC)cc3)=CC2=C(Br)C1=O (configuration not stated)	-	-	-	-	.	.
O=C(CSc1nc(N2CCOCC2)nc(N2CCOCC2)n1)Nc1ccc([N+](=O)[O-])cc1	-	-	-	-	.	.
COc1ccc(-c2nc(CN3CCC(C(=O)NC4CCN(Cc5ccccc5)CC4)CC3)c(C)o2)cc1OC	-	-	7.6	-	60	-51
CN1CCCCC1=NCCCn1cnc2c1c(=O)n(C)c(=O)n2C	-	-	7.16	-	46.7	-49.4
C/C(=N\NC(=S)NCCc1ccccc1)c1ccc(Cl)cc1Cl	-	-	-	-	.	.
COc1ccc(Cn2c(-c3ccc(Br)cc3)c[n+]3ccccc23)cc1	-	-	9.6	-	70	-60
Cc1ccc(C(C)C)c(OCc2nn(CC(=O)c3ccc(OC(F)F)cc3)c3[n+]2CCCCC3)c1	-	-	9.8	-	-	-
COc1ccccc1C(=O)N1C(CC(=O)Nc2cc(Cl)ccc2C)C(=O)NC2CCCCC21 (configuration not stated)	-	-	-	-	24	-
COc1ccc(C(=O)Nc2cc([N+](=O)[O-])ccc2N2CCN(C)CC2)cc1	-	-	-	-	.	.
Cc1ccc2ccc[n+](Cc3ccccc3)c2c1	-	-	7.86	-	89.6	-81.4
COc1ccc(NC(=S)NCCN2CCOCC2)c(OC)c1	-	-	-	-	.	.
CC(C)(C)OC(=O)N1CCC(CC2CC(c3ccccc3)=NO2)(C(=O)O)CC1 (configuration not stated)	-	-	-	-	.	.
CC(C)COP(=O)(OCC(C)C)C(Nc1ccccc1)c1ccc(F)cc1 (configuration not stated)	-	-	-	-	15.0	-
O=C(NCCCCc1ccccc1)c1cc([N+](=O)[O-])cc([N+](=O)[O-])c1	-	-	-	-	48.5	-24.1
COc1ccc(NC(=O)CSc2nc3ccccc3c(=O)n2CCCN2CCCCC2)c(OC)c1	-	-	12	-	73	-39
COc1ccc(CNc2nc3ccccc3n2CCN2CCCCC2)cc1	-	-	-	-	25.5	-20.6
Cc1cc(C)c(C#N)c(SCc2ccc(C#N)cc2)n1	-	-	-	-	.	.
COc1ccc2nc(NC3=NCCC3)sc2c1	-	-	6.5	-	54	-45

Compound activity from PubChem BioAssay.
